Records with an inconclusive call do not appear. The source made the active and inactive calls. Calls follow the shape of the dose curve; as a rule, active = well fitted activation curve with a large enough effect; inconclusive = small, poorly fitted or top-dose-only effect; inactive = no such curve, though single readings can be large or run the other way.
The compounds below were run against Relaxin receptor 1 (Homo sapiens) (UniProt Q9HBX9) (assay: qHTS Assay for Agonists of the Relaxin Receptor RXFP1: RXFP1 Hit Validation). Conditions: HEK293T-RXFP1 cAMP TR-FRET, 30 min; series mostly up to 115 µM; activation: at the top concentration.
Relaxin receptor 1 (Homo sapiens), sequence (Q9HBX9 whole entry, looked up): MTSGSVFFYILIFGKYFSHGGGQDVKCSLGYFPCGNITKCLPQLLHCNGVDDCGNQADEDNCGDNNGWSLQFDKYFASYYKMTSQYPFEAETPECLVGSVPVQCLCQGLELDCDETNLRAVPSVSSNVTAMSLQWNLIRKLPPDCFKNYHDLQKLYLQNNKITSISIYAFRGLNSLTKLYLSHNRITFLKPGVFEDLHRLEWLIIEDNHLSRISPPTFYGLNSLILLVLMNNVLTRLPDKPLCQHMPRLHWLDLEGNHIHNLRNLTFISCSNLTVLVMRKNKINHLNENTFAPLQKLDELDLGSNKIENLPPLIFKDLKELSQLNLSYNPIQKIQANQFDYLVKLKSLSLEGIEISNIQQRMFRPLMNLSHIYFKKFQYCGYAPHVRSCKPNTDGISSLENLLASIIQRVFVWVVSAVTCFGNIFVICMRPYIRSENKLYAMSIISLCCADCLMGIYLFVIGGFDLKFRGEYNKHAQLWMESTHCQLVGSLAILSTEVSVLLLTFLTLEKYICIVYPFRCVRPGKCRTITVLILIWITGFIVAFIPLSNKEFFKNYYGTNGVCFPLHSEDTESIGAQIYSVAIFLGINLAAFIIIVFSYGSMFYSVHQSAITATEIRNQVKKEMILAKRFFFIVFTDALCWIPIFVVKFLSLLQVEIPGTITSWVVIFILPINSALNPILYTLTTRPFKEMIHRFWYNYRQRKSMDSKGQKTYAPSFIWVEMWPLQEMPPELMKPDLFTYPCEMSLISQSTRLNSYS
Source text: NIH Chemical Genomics Center [NCGC] NIH Molecular Libraries Probe Production Centers Network [MLPCN] MLPCN Grant: R03 MH085705-01A1 Assay Submitter (PI): Alexander Agoulnik NCGC Assay Overview: The relaxin hormone is involved in the variety of biological functions in normal tissues and diseases. The role of relaxin is well-established in female reproduction and parturition, mammary gland and endometrial development, maintenance of myometrial quiescence during pregnancy. Relaxin signaling through its G protein-coupled receptor (GPCR) RXFP1 results in ECM remodeling through regulation of collagen deposition, cell invasiveness, proliferation and overall tissue homeostasis. […] Recombinant human relaxin (rhRlx) is currently being tested in clinical trials as a protective agent in congestive heart failure, in treating severe preeclampsia, and as an anti-fibrotic agent in systemic sclerosis. Upon relaxin binding RXFP1 activation leads to the activation of adenylate cyclase (AC) via Gs. cAMP will activate PKA, which phosphorylates many signaling proteins. Thus, detection of cAMP increase is an easy and reliable indication of relaxin receptor activation. To screen for agonists of the relaxin receptor, a HEK293T cell line stably transfected with RXFP1 was used. RXFP1 activation was assayed by changes in cAMP levels as detected with a time-resolved fluorescence energy transfer (TR-FRET) cAMP detection kit.
NCGC Assay Protocol Summary: This is a cell-based assay for cAMP second messenger response to screen for agonists of the RXFP1 receptor. The assay was conducted in the presence of a PDE4 inhibitor (Ro 20174). The cells were lysed and the cAMP levels were measured with a TR-FRET cAMP kit. Presence of cAMP in the cell lysate disrupts binding between the cryptate-labeled anti-cAMP and d2-labeled cAMP pair, leading to a decrease in the TR-FRET signal. Data were normalized to the controls for basal activity (buffer only) and 100% activity (29 nM porcine relaxin). The EC50 values were determined from concentration-response data modeled with the standard Hill equation 1536-well assay protocol for the HEK293 RXFP1 cAMP assay: (1) Add 3 ul HEK293 RXFP1 cell culture. 2000 cells/well in DMEM/F12, 10% FBS, 1x Pen/Strep (dispensed offline with MultiDrop Combi). (2) Incubate 16-24 hr at 37C, 5% CO2. (3) Add 1 ul 400uM Ro20174 in DPBS, 0.05% BSA, 0.005% Tween 20. (3) Add 23 nl compounds in DMSO solution. Final concentration was 0.5 - 58 uM. (4) Incubate 30 min at 37C, 5% CO2. (5) Add 1 ul cAMP-d2 in lysis buffer (HTRF cAMP HiRange kit, CisBio). (6) Add 1 ul anti-cAMP antibody-cryptate in lysis buffer (HTRF cAMP HiRange kit, CisBio). (7) Incubate 30 min at room temperature. […] Keywords: relaxin, RXFP1, RXFP2, G-protein coupled receptor, cAMP, agonist, high throughput screening, MLSMR, MLSCN, NIH Roadmap, qHTS and NCGC
For `COc1cccc(C(=O)CSc2nnc(-c3cc(OC)cc(OC)c3)o2)c1`, the Potency was 13.8 µM (active). `O=C(Oc1ccccc1)Oc1ccc2c(c1)oc(=O)c1ccccc12` was tested, and the Potency was 21.8 µM (active). For `C=C(C)C(=O)Nc1cccc(C2=NOC3(C2)C[C@@H](C(N)=O)N(C(=O)c2ccc(Cl)cc2)C3)c1` (stereo not given in full), the “activation” value was 4.05% (inactive). `Cc1ccc(CN(C)C(=O)c2ccccc2NC(=O)c2ccccc2)o1` was tested, and the “activation” value was -3.25% [at 125 µM] (inactive). `CCC1(C)Cc2c(sc3c2c2ncnn2c2nnc(SCC(=O)NCc4ccco4)n32)CO1` (stereo not given) was tested, and the Potency was 12.3 µM (active). `CCNc1nc(NCC)nc(N(C)/N=C/c2ccco2)n1` was tested, and the “activation” value was 7.3% (inactive). With `COC(=O)[C@@H]1C[C@@]2(O)[C@H](O)[C@H](O)[C@H](O)C[C@H]2N1Cc1cc(F)ccc1F` the “activation” value was 3.14% (inactive). For `CCN(CC)S(=O)(=O)c1ccc(C)c(NC(=O)Cn2cnc3cc([N+](=O)[O-])ccc3c2=O)c1`, the Potency was 38.9 µM (active). In the case of `Cc1ccc(C(=O)Nc2cccc(C(F)(F)F)c2)cc1NC(=O)c1cnnc2ccccc12`, the “activation” value is reported as 7.81% (inactive). `Nc1ncnc2c1ncn2[C@@H]1O[C@H](COS(=O)(=O)O)[C@@H](O)[C@H]1O` was tested, and the Potency was 6.9 µM (active). For `COc1ccccc1CNC(=O)CCCc1nnc2n(C)c(=O)c3sccc3n12`, the “activation” value was 29.2% [at 45 µM] (inactive). `O=C(NC1CCCCCC1)c1cc2c(=O)n3ccccc3nc2s1` was tested, and the Potency was 34.6 µM (active). With `O=C(Nc1ccccc1C(=O)N1CCN(c2ccccc2)CC1)c1ccco1` the “activation” value was -8.04% [at 125 µM] (inactive). In the case of `O=C(Nc1ccccc1C(=O)NCc1ccco1)c1ccco1`, the “activation” value is reported as 19.7% [at 125 µM] (inactive). With `O=C(O)CNC(=O)c1ccccc1NC(=O)c1ccco1` the “activation” value was 2.24% [at 125 µM] (inactive). With `O=C(CN1C(=O)c2cccc3cccc(c23)C1=O)NCCN1CCOCC1` the “activation” value was 28.1% [at 45 µM] (inactive). For `O=C(Nc1ccccc1C(=O)N1CCOCC1)c1ccco1`, the “activation” value was 3.67% [at 125 µM] (inactive). In the case of `O=C(NCCOC(=O)c1ccc([N+](=O)[O-])cc1)c1cccnc1`, the “activation” value is reported as 26.3% (inactive). `CC1CCN(S(=O)(=O)c2ccc3nc(N4CCN(c5ccccc5)CC4)ccc3c2)CC1` was tested, and the Potency was 12.3 µM (active). With `O=C(OCc1nc2ccsc2c(=O)[nH]1)c1cccc(S(=O)(=O)N2CCOCC2)c1` the Potency was 34.6 µM (active). For `Nc1c(S(=O)(=O)O)cc(NC(=O)c2ccccc2)c2c1C(=O)c1ccccc1C2=O`, the “activation” value was 10.9% [at 45 µM] (inactive). For `CN(C)c1ccc(C(=S)N2CCN(S(=O)(=O)c3ccccc3)CC2)cc1`, the “activation” value was 0.765% (inactive). With `Cc1cc2nc3ccc(=[N+](C)C)cc-3sc2cc1N` the “activation” value was -10.4% (inactive). With `Nc1cc2ccncc2c2ccccc12` the “activation” value was 5.74% (inactive). With `O=C(Nc1ccc(Cl)cc1)Nc1ccccc1Sc1ncc([N+](=O)[O-])s1` the “activation” value was 7.1% (inactive). With `Cc1noc(NS(=O)(=O)c2ccc(N3Cc4ccccc4C3=O)cc2)c1C` the Potency was 11.9 µM (active). With `c1ccc(COn2nnc3ccccc32)c(COn2nnc3ccccc32)c1` the “activation” value was 7.76% [at 45 µM] (inactive). `Cc1ccc(-c2ccc3nnc(SCC(=O)NCC4CCCO4)n3n2)cc1` (stereo not given) was tested, and the “activation” value was -24.9% (inactive). For `Cc1cc(C)c(C(=O)CSc2n[nH]c(=O)n2C2CC2)cc1C`, the “activation” value was -3.14% (inactive). In the case of `O=C(NCc1nnc2c(C(F)(F)F)cc(Cl)cn12)c1cccnc1`, the “activation” value is reported as 24.5% (inactive). `COc1ccc(Cl)cc1-c1n[nH]c(=S)o1` was tested, and the Potency was 6.15 µM (active). In the case of `COc1ccc(CN2C(=O)c3cccnc3C2=O)cc1S(=O)(=O)NC1CCCCC1`, the Potency is reported as 38.9 µM (active). `COc1ccc(NC(=O)CSc2nc(-c3ccc(C)cc3)cc(C(F)(F)F)c2C#N)cc1` was tested, and the “activation” value was 26.7% [at 45 µM] (inactive). For `CCOc1ccc2cc(C#N)c(SCC(=O)NC(C)CC)nc2c1` (stereo not given), the Potency was 4.88 µM (active). For `O=C(O)c1ccc(N=C2NC(=O)C(CO)(CO)S2)cc1`, the “activation” value was 4.45% [at 45 µM] (inactive). With `O=C(CCc1nnc2ccc(NCCCN3CCCC3=O)nn12)NCc1ccccc1Cl` the “activation” value was 2.42% (inactive). With `Nc1nnc(CC(=O)N/N=C/c2ccc(-c3ccc(Cl)cc3Cl)o2)s1` the “activation” value was 6.59% (inactive). `N#C/C(=C/c1ccc(OCc2ccccc2)cc1)C(=O)NC1CCCCC1` was tested, and the “activation” value was 12.2% [at 45 µM] (inactive). In the case of `CCn1c(=O)c2sccc2n2c(CCCC(=O)NCc3cccnc3)nnc12`, the “activation” value is reported as 28.5% (inactive). `CN(C)c1ccc(NC(=O)C2C3C=CC(C3)C2C(=O)O)cc1` (stereo not given) was tested, and the “activation” value was -7.21% (inactive).
Also: nearly all actives have a fitted effect of over 65% in size.
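For activation in this document: cAMP rise lowers the TR-FRET signal in lysed cells with PDE4 inhibitor present; 0% = buffer-only basal and 100% = 29 nM porcine relaxin.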
Potency is read from the fitted curve at half-maximal effect.
